In publication PMC4336329 (PLoS ONE, 2015):
The campaign covered roughly 310,000 compounds. About 14,000 (4.5%) showed an effect of 50% or more. The effect is printed as a negative number. The full list was thinned out, with strong results kept by preference.

The molecules below were run against human ether-à-go-go-related gene (hERG) potassium channel (human, UniProt Q12809) (assay: primary screen, population patch clamp on CHO cells stably expressing hERG; higher = less effect of the substance).
Sequence of human ether-à-go-go-related gene (hERG) potassium channel (Q12809 whole entry, looked up): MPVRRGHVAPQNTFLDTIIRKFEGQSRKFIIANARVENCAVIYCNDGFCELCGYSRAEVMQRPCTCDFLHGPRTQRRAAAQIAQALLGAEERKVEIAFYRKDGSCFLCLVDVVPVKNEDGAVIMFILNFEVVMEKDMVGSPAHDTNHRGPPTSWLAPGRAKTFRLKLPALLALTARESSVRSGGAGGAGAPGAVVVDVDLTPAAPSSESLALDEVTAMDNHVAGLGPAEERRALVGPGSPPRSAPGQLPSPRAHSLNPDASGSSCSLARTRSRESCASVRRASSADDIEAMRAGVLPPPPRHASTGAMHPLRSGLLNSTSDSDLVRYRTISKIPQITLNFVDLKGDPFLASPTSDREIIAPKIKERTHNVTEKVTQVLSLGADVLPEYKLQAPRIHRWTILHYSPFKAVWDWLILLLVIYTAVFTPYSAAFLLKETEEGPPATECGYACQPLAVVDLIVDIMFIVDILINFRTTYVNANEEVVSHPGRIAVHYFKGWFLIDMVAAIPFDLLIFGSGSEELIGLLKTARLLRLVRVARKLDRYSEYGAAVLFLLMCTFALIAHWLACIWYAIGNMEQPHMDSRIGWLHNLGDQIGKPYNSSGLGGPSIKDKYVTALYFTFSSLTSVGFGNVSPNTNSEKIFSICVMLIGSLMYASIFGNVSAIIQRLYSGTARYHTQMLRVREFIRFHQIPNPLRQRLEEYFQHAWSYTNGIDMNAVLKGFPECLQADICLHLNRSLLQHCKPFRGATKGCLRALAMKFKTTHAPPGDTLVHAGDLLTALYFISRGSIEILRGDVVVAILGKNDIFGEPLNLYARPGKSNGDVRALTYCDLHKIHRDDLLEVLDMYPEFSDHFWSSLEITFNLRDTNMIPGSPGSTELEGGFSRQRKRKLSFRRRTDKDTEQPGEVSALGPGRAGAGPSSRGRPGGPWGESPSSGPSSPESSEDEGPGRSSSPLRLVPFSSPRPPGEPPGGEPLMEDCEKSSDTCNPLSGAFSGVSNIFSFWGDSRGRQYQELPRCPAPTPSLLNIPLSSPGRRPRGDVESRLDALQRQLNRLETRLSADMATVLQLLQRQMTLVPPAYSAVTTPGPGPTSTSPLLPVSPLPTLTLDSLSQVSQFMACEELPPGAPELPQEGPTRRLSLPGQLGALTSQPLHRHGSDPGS
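Further: peak tail current of the secondary pulse compared with the same well before compound.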

SMILES | hERG current change (%, negative = inhibition) at 10uM [%]
Cc1c(C#N)c2ccccc2n1CC(=O)NCCc1c[nH]c2ccccc12 | -2.5
Cc1nc(C(=O)NNC(=O)c2ccc(Cl)cc2)c(C(F)(F)F)o1 | 7.36
O=C(Cc1ccccc1F)NC1CCCN(Cc2ccc(Cl)cc2)C1 (stereo not shown) | -33.7
Cc1ccc2c(c1)C1CN(C)CCC1N2C(=O)COc1ccc(S(=O)(=O)N2CCOCC2)cc1 (stereo not shown) | -15.8
COc1cccc(-c2ccc(NC(=O)C3CCCN(Cc4nccn4C)C3)cc2)c1 (stereo not shown) | -31.8
N#C/C(=C\c1c(N2CCC(C(N)=O)CC2)nc2ccccn2c1=O)C(=O)NC1CCCCC1 | 20.9
O=C(C1CCN(C2CCN(C/C(Cl)=C/c3ccccc3)CC2)CC1)N1CCOCC1 | -64.1
Cc1cc(C)cc(NC(=O)CSc2nc3c(oc4ccccc43)c(=O)n2-c2ccccc2)c1 | -11.1
CCc1nc(NCCC(C)C)c(C#N)c2c1CCCC2 | 23.4
CC(C)(C)NCc1cc(Br)ccc1OCc1cccs1.Cl | -52.5
O=C(COC(=O)c1cc([N+](=O)[O-])ccc1N1CCOCC1)NCc1ccc(Cl)cc1Cl | -63
CC(=O)Nc1ccc(C(=O)COC(=O)CCc2ccccc2)c(F)c1 | -2.03
O=C(Cc1coc2cc3c(cc12)CCC3)OCc1cc(=O)n2c(n1)sc1ccccc12 | 4.53
CCOC(=O)C1=C(C)N=C2SC(C)C(=O)N2C1c1cccc(F)c1 (stereo not shown) | -3.16
COc1ccc(COCC(O)CN2CCC(CN3C(=O)c4cccc5cccc(c45)C3=O)CC2)cc1OC.Cl (stereo not shown) | -71.5
COC(=O)c1ccc(Cn2c(CN3CCOCC3)nc3ccccc3c2=O)o1 | -5.56
CCOC(=O)c1c(C)nsc1NCc1ccccc1 | 5.94
O=C(CN1CCN(c2ccccc2)CC1)c1ccc2cc[nH]c2c1 | 11.4
Cc1ccc(S(=O)(=O)Nc2ccc3c(c2)nc(CCN2CCCC2)n3C)cc1 | -42.5
O=C(NCc1ccco1)c1cc(-c2cccnc2)nc2ccccc12 | -52.6
CC(C)n1c(SCC(=O)N2CCN(C)CC2)nc2c1c(=O)n(C)c(=O)n2C | 2.15

SMILES | hERG current change (%, negative = inhibition) at 10uM [%]
CC(C)N1CCC2(CC1)N=C(c1ccc3c(c1)OCO3)CC(c1cc(Cl)ccc1O)N2 (stereo not shown) | -67.1
COc1ccc(O)c(CN2CCCC(C(=O)c3ccccc3SC)C2)c1 (stereo not shown) | -30.9
O=C(CNC(=O)OCc1ccccc1)Nc1ccc(Br)cc1C(=O)c1ccccc1Cl | -40.5
Cc1noc(C)c1S(=O)(=O)N1CCCC(C(=O)Nc2nccs2)C1 (stereo not shown) | -13.6
Cc1nn(Cc2ccc(Cl)cc2Cl)c(C)c1NC(=O)NC12CC3CC(CC(C3)C1)C2 | 7.38
CCN1CCc2c(sc(NC(=O)c3ccc4ccccc4c3)c2C(N)=O)C1.Cl | 7.59
O=C(O)/C=C\c1cccc(-n2cnnn2)c1 | -1.3
Cc1cc(C(=O)OCC(=O)NC2CCS(=O)(=O)C2)c(C)n1-c1ccccc1 (stereo not shown) | -6.8
CCOC(=O)c1c(NC(=O)C(C)NCc2ccco2)sc2c1CCC(C)C2.O=C(O)C(=O)O (stereo not shown) | -4.23
Cc1ccc(C(=O)NCC(=O)OCc2nnc(-c3ccccc3)o2)cc1 | -31.6
CCOC(=O)N1CCC(NS(=O)(=O)c2cc3c(cc2C)NC(=O)CO3)CC1 | -7.84
C[C@@H](NC(=O)[C@@H]1Cc2ccccc2CN1)C(=O)Nc1ccc2c(c1)OCCO2 | 3.19
CNCc1c(OCc2ccccc2F)ccc2ccccc12.Cl | -63.5
COC(=O)COc1ccc2c(=O)c(Oc3ccccc3Br)coc2c1 | 14
CN(C)CC/C=C1/c2ccccc2Sc2ccc(Cl)cc21.Cl | -56.8
CSC1=N/C(=C\c2c(F)cccc2Cl)C(=O)S1 | -17.5
Cc1c(CN2CCC(n3nccc3NC(=O)c3cccc(F)c3)CC2)cnn1C | 9
Cc1cc(C)nc(SCc2nc3ncccn3c2Br)n1 | -2.09
Cc1csc(NC(=O)CSc2nc(=O)n(CCN(C)C)c3c2CCCC3)n1 | -55.9
CN(CCCN1CCOCC1)C(=O)c1ccc2nc(Cc3cccc(Cl)c3)oc2c1 | -6.26
O=S(=O)(c1ccccc1)N1CCC(Oc2ccc(-n3cnnn3)cc2)CC1 | -74.8

SMILES | hERG current change (%, negative = inhibition) at 10uM [%]
O=C(CN1CCN(S(=O)(=O)c2ccccc2)CC1)Nc1ccc(Cl)cn1 | -29.5
CCOc1ccccc1C(=O)N1CCC(n2nnc3cc(C)ccc32)CC1 | -47.4
Cc1cc(S(=O)(=O)N2CCOCC2)c(C)s1 | 9.26
CSCC(=O)N1CCCC(N2CCN(c3ccc(F)cc3)CC2)C1 (stereo not shown) | -22.9
Cc1nc(SC2CC(=O)N(c3ccccc3)C2=O)nc2c1CCCC2 (stereo not shown) | -3.22
CCCN1CCN(C(=O)c2cccc3c2C(=O)N(CCOC)C3)CC1 | 13
CCCCn1c(O)c(C(CC)=NCCCn2ccnc2)c(=O)[nH]c1=O | -43.3
Cc1cc(Cl)ccc1OCC(=O)N/N=C1\CCCc2ccccc21 | -0.309
O=C(CN1C(=O)C2C3C=CC(C3)C2C1=O)NC1CCCc2ccccc21 (stereo not shown) | -2.95
O=C(NCC1CCCN(C(=O)c2cscn2)C1)c1ccc(-c2ccccc2)cc1 (stereo not shown) | -15.1
O=C(NCCN1CCCCC1)Nc1ccccc1 | -23.2
COC(=O)C1=C(C)OC(N)=C(C#N)C1c1cc(C)sc1C (stereo not shown) | -0.682
Cc1ccc(Nc2nnc(-c3ccncc3)s2)c(Br)c1 | -59.3
CC(C)OC(=O)c1cc2c(ccn2-c2ccc(F)cc2)n1CC(=O)N1CCN(C(=O)c2ccco2)CC1 | -69.2
COc1cc(S(=O)(=O)N(Cc2cccnc2)Cc2cccc(OC)c2OC)ccc1-n1cnnn1 | -46.5
Cc1ccc(S(=O)(=O)Nc2ccc(SC(F)F)cc2)c(C)c1 | 10.3
Cc1cc(C)cc(C(=O)N2CCN=C2SCc2ccc([N+](=O)[O-])cc2)c1 | -23.5
CN(CCOc1ccccc1)C(=O)c1ccc(N2CCCC2)c([N+](=O)[O-])c1 | -27.5
COc1ccccc1C1/C(=C(\O)c2ccc3c(c2)OCCO3)C(=O)C(=O)N1Cc1cccnc1 (stereo not shown) | 18.9
O=c1[nH]c(=S)n(CCC2=CCCCC2)c(O)c1C=NCCCn1ccnc1 | -69.3
C[C@H]1C=C(C(=O)NCc2ccccc2)O[C@@H](OCc2ccc(CO)cc2)C1 | -10.5

SMILES | hERG current change (%, negative = inhibition) at 10uM [%]
COc1c(O)cccc1[C@@H](O)C1CCN(CCc2ccc(F)cc2)CC1 | -55.8
O=C(c1ccc(Br)s1)N1CCN(Cc2ccc3c(c2)OCO3)CC1 | -36.3
CC(Nc1nc(-c2ccccc2F)nc2ccccc12)c1ccccc1 (stereo not shown) | -3.87
CC1C(=O)N2CCCc3cc(NC(=O)COc4ccc(Cl)cc4)cc1c32 (stereo not shown) | -40.2
Cc1ccc(S(=O)(=O)/N=C2/C=C(C3C(=O)CC(C)(C)CC3=O)C(=O)c3ccccc32)cc1 | 0.322
CC12CCC(=O)N1C(C(=O)Nc1cccc(S(=O)(=O)N3CCCCCC3)c1)CS2 (stereo not shown) | -69.8
COc1ccc(N(C)C(=O)CCS(=O)(=O)c2cccc3nonc23)c(OC)c1 | 1.11
Cc1ccc(S(=O)(=O)N(Cc2cccc(C(F)(F)F)c2)C(=O)N2CCN(C)CC2)cc1 | 10.3
Cc1ccc(Cn2nnc3c(=O)[nH]c(C4CCN(S(=O)(=O)c5ccc(F)cc5)CC4)nc32)cc1 | 6.62
CC(=O)N1CCN(c2ccccc2NC(=O)c2cccc3c(Cl)cccc23)CC1 | -19.2
CCCCOP(=O)(OCCCC)/C(C#N)=C(/C)O | 13.1
Cc1ccc(S(=O)(=O)c2cc3c(=O)n4ccccc4nc3n(C)c2=N)cc1C | -2.47
CC(C)c1ccc(NC(=O)CSc2nc(=O)n(CCCN3CCOCC3)c3c2CCC3)cc1 | -51.3
O=C(N/N=C/c1ccc[nH]1)c1ccncc1 | 20.2
O=c1c2ccccc2[nH]c(=S)n1CCCN1CCOCC1 | 8.73
Cc1cc(O)c(/C=N/Nc2cccc(Cl)c2)c(=O)o1 | 1.55
CCOCc1nnc(NC(=O)CSCc2ccccc2)s1 | -1.7
CC[n+]1c(/C=C(/C)SC)sc2ccccc21.COS(=O)(=O)[O-] | 5.99
CCCn1c(=N)c(C(=O)NCC2CCCO2)cc2c(=O)n3cccc(C)c3nc21 (stereo not shown) | -76.3
